This is an account of results in PubChem BioAssay (Tox21).

Where “and” joins values, the source holds several entries; their conditions need not be identical. Equal values may be shown once. Records with an inconclusive call do not appear. Where a structure was tested more than once in an assay, its records may differ in their call. Calls of active or inactive are those of the source. Unless noted, calls come from the whole dose curve; as a rule, active = well fitted curve in the direction sought with a large enough effect in the repeat runs; inconclusive = weak or mixed curves; inactive = no such curve, though single readings can be large; an effect the other way counts as inactive or inconclusive.

The nature of test [1]: qHTS assay for small molecules that induce genotoxicity in human embryonic kidney cells expressing luciferase-tagged ATAD5 (AID 651632). Note: nearly all actives have a fitted effect of over 15% in size. Note: potency is the fitted concentration of half-maximal effect. The gist of the method: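 Quantitative HTS in HEK293T expressing luciferase-tagged ATAD5, whose levels rise upon DNA damage. Exposure ran 16 hr at 37C and 5% CO2, with luminescence read 30 min after Amplite addition at room temperature.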
On the technique in general: Quantitative high-throughput screening tests each substance at several concentrations.

A short description of test [2]: qHTS assay for small molecule agonists of the p53 signaling pathway - cell viability (AID 651633; calls by dose curve; note: nearly all actives have a fitted effect of over 30% in size; note: potency is the fitted concentration of half-maximal effect). The method, boiled down:
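Viability counter-read: CellTiter-Glo luminescence (30 min, room temperature) in the same p53RE-bla plates. These plates had been exposed to compounds for 16 h at 37 C.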

Test [3] can be described thus: qHTS assay for small molecule disruptors of the mitochondrial membrane potential - cell viability (AID 720634; calls by dose curve; note: nearly all actives have a fitted effect of over 20% in size; note: potency is the fitted concentration of half-maximal effect). The method, boiled down: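 ATP-based luminescent viability readout (CellTiter-Glo, 30 min, room temperature) in HepG2 cells multiplexed with the m-MPI membrane potential dye; compound exposure lasted 1 hr at 37 C.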
The nature of test [4]: qHTS assay to test for compound auto fluorescence at 590 nm (red) in HepG2 cells (AID 720674). The gist of the method:
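We screened compounds on adherent HepG2 cells, incubating them for an hour at 37 C in 5% CO2 before reading emission at 590 nm under 540 nm excitation; values reflect equivalence to Rose Bengal sodium fluorescence.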

Test [5] in a line: qHTS assay to test for compound auto fluorescence at 535 nm (green) in HepG2 cells (AID 720675).
The nature of test [6]: qHTS assay to test for compound auto fluorescence at 460 nm (blue) in HEK293 cells (AID 720678). The gist of the method: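 Measured: blue fluorescence (Ex 405/Em 460 nm) of compound-treated HEK293 cells, incubated overnight at 37C with 5% CO2 and scaled to triamterene equivalents.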
A short description of test [7]: qHTS assay to test for compound auto fluorescence at 590 nm (red) in HEK293 cells (AID 720679). The method, boiled down:
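Using HEK293 cells at 2,000 per well, the screen added 23 nL of each compound after cell attachment and incubated overnight (37C, 5% CO2). The plate reader then captured red-label fluorescence, Ex/Em 540/590nm.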

A short description of test [8]: qHTS assay for small molecules that induce genotoxicity in human embryonic kidney cells expressing luciferase-tagged ATAD5 - cell viability (AID 651634; calls by dose curve; note: nearly all actives have a fitted effect of over 25% in size; note: potency is the fitted concentration of half-maximal effect). The method, boiled down:
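After 15.5 hr incubation with compound at 37C, 5% CO2, HEK293T ATAD5-luciferase cells received CellTiter-Fluor reagent; fluorescence intensity was quantified following 30 min at 37C.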

A short description of test [9]: qHTS assay for small molecule disruptors of the mitochondrial membrane potential (AID 720635). Note: potency is the fitted concentration of half-maximal effect. The gist of the method: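 Mitochondrial membrane potential tracked with Mito-MPS dye, red aggregates (ex 540/em 590 nm) against green monomers (ex 490/em 535 nm). Compound treatment 1 hr at 37C, dye 30 min in HepG2.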
% is set by controls: 0 for no effect and ±100 for the full control effect.

Turning to `C=C1CC[C@H](O)C/C1=C\C=C1/CCC[C@]2(C)[C@@H]([C@H](C)CCCC(C)C)CC[C@@H]12`, the Potency entry in [1], in test [3], in [4], in [5], in [6] and in test [7] was “inactive” each time. In addition, the Potency in test [2] was 26.6 µM (active) and 60.6 µM (active).

Turning to `CC(=O)CCC(=O)O`, the Potency entry in test [1], in [8], in test [3], in test [4], in [5] and in test [6] was “inactive” in each case. The Potency result in test [7] was “inactive”.

As for `CN1[C@@H]2CC(OC(=O)[C@H](CO)c3ccccc3)C[C@H]1[C@@H]1O[C@@H]12` (stereo partly drawn), the Potency result in test [1], in test [2], in test [8], in [4], in test [5] and in test [6] was “inactive” throughout. The Potency result in test [7] was “inactive”.

`Cc1ccc(S(=O)(=O)O)cc1`: the Potency entry in test [2], in [8], in test [3], in test [4], in test [5] and in [6] was “inactive” throughout. The Potency result in [7] is “inactive”.

With `O=S1(=O)OC(c2ccc(O)cc2)(c2ccc(O)cc2)c2ccccc21`, the Potency result in test [1], in test [2], in test [4], in test [5], in test [6] and in test [7] was “inactive” throughout. In addition, the Potency in [8] was 48.6 µM (active) and 8.63 µM (active).

With `NC1CCCCC1`, the Potency result in test [1], in [2], in test [8], in test [4], in [5] and in test [6] was “inactive” throughout. In test [7], the Potency entry is “inactive”.

For the compound `CCCC[P+](CCCC)(CCCC)CCCC`, the Potency result in [2], in test [8], in [3], in test [4], in test [5] and in test [6] was “inactive” each time. In addition, in test [7], the Potency result is “inactive”.

In the case of `CN(C)CCOC(c1ccccc1)c1ccccc1`, the Potency entry in test [1], in test [2], in [8], in test [4], in [5] and in test [6] was “inactive” each time. Also, the Potency entry in test [7] is “inactive”.

Consider `O=C1NC(=O)C(c2ccccc2)(c2ccccc2)N1`, for which the Potency entry in [1], in test [8], in test [9], in test [4], in test [5] and in test [6] was “inactive” in each case. In addition, the Potency result in test [7] is “inactive”.

Consider `CC(=O)CC(c1ccccc1)c1c(O)c2ccccc2oc1=O` (stereo not drawn), for which the Potency result in [8], in test [4], in test [5], in test [6] and in [7] was “inactive” throughout.

As to `CC(C)NCC(O)c1ccc(O)c(O)c1` (stereo not drawn), the Potency result in [2], in [8], in [3], in test [9], in test [4] and in test [5] was “inactive” throughout. In addition, the Potency result in test [6] and in test [7] was “inactive” each time.

`C=C(C)C(=O)OCC(C)O` (stereo not drawn): the Potency result in test [1], in test [2], in test [8], in test [4], in [5] and in test [6] was “inactive” in each case. In addition, in [7], the Potency entry is “inactive”.

In the case of `CCCCCCc1ccc(O)cc1O`, the Potency result in test [1], in test [8], in test [4], in test [5], in test [6] and in test [7] was “inactive” throughout. Further, the Potency entry in [2] was “inactive and 54.6 µM (active) and 61.1 µM (active)”; in test [9] it was 5.96 µM (active) and 4.87 µM (active) and 6.86 µM (active).

For `O=c1[nH]cnc2c1ncn2[C@H]1CC[C@@H](CO)O1`, the Potency entry in test [1], in test [8], in test [3], in test [4], in test [5] and in test [6] was “inactive” throughout. Also, in [7], the Potency entry is “inactive”.

Consider `C1CCC(C(CC2CCCCN2)C2CCCCC2)CC1` (stereo not drawn), for which the Potency entry in [1], in [4], in [5], in test [6] and in test [7] was “inactive” in each case. Further, the Potency in test [2] was 23.7 µM (active); in [8], 26.6 µM (active).

As to `CCN(Cc1c(F)cccc1Cl)c1c([N+](=O)[O-])cc(C(F)(F)F)cc1[N+](=O)[O-]`, the Potency entry in test [1], in test [8], in [3], in test [4], in test [5] and in test [6] was “inactive” each time. Besides, the Potency entry in test [7] is “inactive”.

Take `F[B-](F)(F)F`: the Potency result in test [1], in [8], in test [4], in [5], in test [6] and in [7] was “inactive” throughout.

As for `CC/C(=C(\c1ccccc1)c1ccc(OCCN(C)C)cc1)c1ccccc1`, the Potency was 54.5 µM (active) [middle of 5 runs] in test [2]; 29.8 µM (active) and 61.5 µM (active) in [8]. For the same compound, the Potency entry in [4], in [5], in test [6] and in test [7] was “inactive” throughout.

For the compound `CC(=O)Nc1c(I)c(NC(C)=O)c(I)c(C(=O)O)c1I`, the Potency entry in [1], in [2], in [8], in test [9], in test [4] and in test [5] was “inactive” each time. For the same compound, the Potency entry in [6] and in test [7] was “inactive” in each case.

Turning to `CN1CCC[C@H]1c1cccnc1`, the Potency result in test [1], in test [8], in [3], in [4], in [5] and in test [6] was “inactive” each time. Moreover, the Potency entry in test [7] was “inactive”.

`O=C(Nc1ncc([N+](=O)[O-])s1)c1cccs1`: the Potency in test [1] is 3.76 µM (active); in [8] it was 26.6 µM (active); in [3], 15 µM (active). In addition, the Potency result in test [4], in [5], in [6] and in test [7] was “inactive” in each case.

For the compound `COc1ccc(CN(CCN(C)C)c2ccccn2)cc1`, the Potency entry in [8], in test [4], in test [5], in [6] and in test [7] was “inactive” throughout.

For `CC(C)c1c(C(=O)Nc2ccccc2)c(-c2ccccc2)c(-c2ccc(F)cc2)n1CC[C@@H](O)C[C@@H](O)CC(=O)O`, the Potency entry in [3], in test [4], in test [5], in [6] and in test [7] was “inactive” each time.

With `O=CC(=O)c1ccccc1`, the Potency result in test [2], in test [8], in test [4], in test [5], in test [6] and in [7] was “inactive” in each case.

As to `O=C1NS(=O)(=O)c2ccccc21`, the Potency entry in test [8], in test [9], in test [4], in [5], in [6] and in test [7] was “inactive” each time.
